Compound activity as filed in PubChem BioAssay.
FLuc counter: firefly luciferase modulation, counter-screen for miR-21 project | purified FLuc, Km substrates, luminescence inhibition | P08659 | Potency, µM (series often up to 57.5 µM), for inactives: at the highest dose activity change, negative = inhibition, hits mostly inhibitors | 360,000 compounds, 6.9% hits;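 also: plate controls were vehicle for no effect and reference inhibitor for full effect; nearly all actives have a fitted effect of over 55% in size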
Target sequence (P08659 whole entry, looked up): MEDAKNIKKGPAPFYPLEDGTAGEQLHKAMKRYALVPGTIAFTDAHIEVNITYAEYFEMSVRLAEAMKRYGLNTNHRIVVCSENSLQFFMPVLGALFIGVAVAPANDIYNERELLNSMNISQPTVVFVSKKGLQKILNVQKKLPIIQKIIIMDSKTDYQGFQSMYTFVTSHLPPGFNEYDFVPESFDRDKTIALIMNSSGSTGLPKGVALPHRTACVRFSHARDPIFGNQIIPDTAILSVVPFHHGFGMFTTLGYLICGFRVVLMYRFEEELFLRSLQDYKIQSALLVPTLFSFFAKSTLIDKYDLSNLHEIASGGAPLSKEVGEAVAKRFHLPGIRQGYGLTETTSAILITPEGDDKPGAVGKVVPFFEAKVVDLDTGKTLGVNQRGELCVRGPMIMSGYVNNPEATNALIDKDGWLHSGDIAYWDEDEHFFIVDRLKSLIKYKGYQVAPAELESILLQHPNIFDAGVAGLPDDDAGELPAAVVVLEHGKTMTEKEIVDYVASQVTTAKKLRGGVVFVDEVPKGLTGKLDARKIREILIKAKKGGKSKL
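Biochemical qHTS of compounds, final roughly 60 µM downward over six points, against 10 nM purified firefly luciferase using Km concentrations of substrates (10 uM D-luciferin, 10 uM ATP) in Tris acetate pH 7.5 buffer; luminescence output.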
ELG1 genotoxic: genotoxicity induction in ELG1-luciferase HEK293T cells; HEK293T ELG1-luciferase reporter, luminescence, 16 h; Potency, µM (top dose mostly 46 µM), for inactives: at the highest dose activity change, positive = activation, usual class: activators; 330,000 compounds, 1.3% hits; AID 504466; also: % of control where 0% means no effect; nearly all actives have a fitted effect of over 60% in size
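ELG1-luciferase HEK293T cells, 2,000/well; compound pinned in; 16 hr, 37 °C, 5% CO2; ONE-Glo, 30 min RT; luminescence on CCD imager.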
NPC1 promoter act: activators of NPC1 promoter; Huh7 NPC1 promoter luciferase reporter, 24 h; Potency, µM (doses to about 9.22 µM), inactives show top-dose activation, actives largely listed as activators; 320,000 compounds, 2.4% hits; AID 485313; also: % of control where 0% means no effect; nearly all actives have a fitted effect of over 60% in size
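Cells: Huh7 expressing luciferase under the NPC1 promoter, 1500/well. Seeded 2 h, compound added, incubated 24 h at 37 °C. Luciferase reagent, 10 min ambient, then luminescence.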
Rab9 promoter act: activators of Rab9 promoter; Huh7 Rab9 promoter-luciferase reporter, luminescence, 24 h; Potency, µM (titrated, usually from 9.22 µM), for the others: at the top dose activation, negative = inhibition, usual class: activators; 320,000 compounds, 2.8% hits; AID 485297; also: % of control where 0% means no effect; nearly all actives have a fitted effect of over 60% in size
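Huh7 reporter line, Rab9 promoter upstream of luciferase. Compound exposure 24 h at 37 °C in reduced-serum medium with 10% FBS. Read-out: luminescence.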
SMN2 splice up: enhancers of SMN2 splice variant expression; HEK293 SMN2-luciferase splicing reporter, luminescence, 30-36 h; Potency, µM (top dose mostly 46.1 µM), for inactives: at the top dose activity change, positive = activation, most hits filed as activators; 210,000 compounds, 2.8% hits; also: % of control where 0% means no effect; nearly all actives have a fitted effect of over 55% in size
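HEK293 cells carry an SMN2 minigene-luciferase reporter in which exon 7 inclusion puts luciferase in frame. Cells were seeded at 2000 cells/well, attached for 10-12 hours, then exposed to compounds for 30-36 hours at 37C before ONE-Glo luminescence.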
ELG1 repair inh: ELG1-dependent DNA repair inhibition; 330,000 compounds, 2.3% hits; HEK293T ELG1-luciferase reporter, luminescence, 16 h; DNA damage induced by 5-fluorouridine; AID 504467; Potency, µM (titrated, usually from 46.1 µM), for the others: top-dose activity change, negative = inhibition, usual class: inhibitors; also: % is scaled to controls: 0 for no effect and ±100 for the full control effect; nearly all actives have a fitted effect of over 55% in size
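DMSO vehicle served as the neutral condition. Each well held 2,000 cells given 5-fluorouridine plus compound; after 16 hr at 37 °C/5% CO2, ONE-Glo was added and luciferase measured 30 min later.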
* hit, by the source's call; ? = inconclusive; / = no result shown; [ ] = dose if it differs, or a comment. In the library only some 9.3% were active in any assay of this set; here they are far more common. Calls follow the shape of the dose curve; as a rule, active = well fitted curve in the direction sought with a large enough effect; inconclusive = small, poorly fitted or top-dose-only effect, or another doubt; inactive = no such curve, though single readings can be large; an effect the other way counts as inactive or inconclusive. Potency is read from the fitted curve at half-maximal effect.

SMILES	FLuc counter	ELG1 genotoxic	NPC1 promoter act	Rab9 promoter act	SMN2 splice up	ELG1 repair inh
COc1cc(NC(=O)/C=C/c2ccccc2[N+](=O)[O-])cc(OC)c1	21µM*	0%	17%	25%	?	2%
O=C(Nc1ncccc1Cl)c1ccccc1F	?	6%	1%	15%	-7%	?
COc1ccc(-c2oc3ncnc(NCCN4CCOCC4)c3c2-c2ccc(OC)cc2)cc1	-2%	0%	-1%	-6%	-13%	?
CCc1noc(C)c1C(=O)OCC(=O)Nc1ncc(Cl)cc1Cl	0%	0%	0%	0%	/	2%
COc1ccc(C(=O)NC(C)CCc2ccccc2)cc1 (stereo not given)	-8%	8%	19%	26%	/	?
COC(=O)CNC(=O)CNC(=O)Nc1ccccc1Cl	1%	1%	-1%	-4%	5%	11%
O=c1c2ccccc2nc(N/N=C/c2c(O)ccc3ccccc23)n1O	1.9µM*	0%	-20%	-30%	-74%	?
CCC1CCCCN1C(=O)c1ccc(OC2CCN(C(=O)COC)CC2)cc1 (stereo not given)	0%	6%	-5%	10%	/	3%
Cc1cc(-c2nnc(-c3cc4ccccc4oc3=O)o2)c(C)n1-c1ccccc1	6.7µM*	?	24%	21%	-6%	?
COc1ccc2ccccc2c1-c1csc(N)n1	?	6%	-1%	0%	/	0%
Cc1ccnc(NC(=O)CSc2ccc3c(c2)OCCO3)c1	?	18µM*	18%	5%	/	?
O=C(Nc1cccc2cccnc12)c1ccc(F)cc1	15µM*	/	/	/	/	/
CSc1nc(N)nc2c1ncn2CC(=O)Nc1ccc(C)c(C)c1	/	3%	/	/	/	6.5µM*
CCC(=O)Nc1c(C(=O)Nc2cccc(OC)c2)oc2ccccc12	-17%	3%	27%	?	14%	1%
N#C/C(=C\c1ccc(-c2ccccc2C(=O)O)o1)c1nc2ccccc2[nH]1	12µM*	12%	6%	0%	-6%	?
Cc1cccnc1NC(=O)CCn1c(=O)oc2ccccc21	-1%	5%	-3%	-2%	/	14%
COC(=O)c1oc2c(c1C)C1(CCC2)SCCS1	-14%	-1%	-3%	-7%	-7%	-19%
COc1ccc(NC(=O)CSc2nc3ccccc3c(=O)n2-c2ccc3c(c2)OCO3)c(OC)c1	6%	-1%	4%	-7%	-10%	?
Cc1cccc(N2CCN(C(=O)Cc3ccc(-n4c(=O)[nH]c5ccsc5c4=O)cc3)CC2C)c1 (stereo not given)	-1%	-5%	1%	-8%	2%	?
O=c1c2ccccc2sn1-c1ccccc1	7.6µM*	17%	10%	25%	6%	?
N#C/C(=C\Nc1ccccc1O)c1nc2ccccc2o1	19µM*	-6%	-4%	0%	-10%[1.84 µM]	?
Cc1nc2c(ccc3nc(NC(=O)Cc4ccccc4)sc32)s1	24µM*	18%	25%	?	?	?
Cc1ccc(NC(=O)CSc2nnc(NC(=O)c3ccco3)s2)cc1	21µM*	15%	9%	14%	14%	?
CSc1nc(Cc2ccccc2)cc(=O)[nH]1	-18%	0%	-2%	-4%	3%	0%
CCOC(=O)N1CCN(C(=O)CS(=O)(=O)c2cn(Cc3ccccc3C)c3ccccc23)CC1	3%	-1%	-9%	-4%	-32%	9.2µM*
CC1Oc2ccccc2C(=O)N(CC(=O)c2ccc3c(c2)OCCO3)C1=O (stereo not given)	4.8µM*	12%	24%	28%	/	23%
O=C(NCC(c1cccnc1)N1CCN(c2ccc(F)cc2)CC1)c1ccccc1 (stereo not given)	-2%	-7%	-3%	-6%	-24%	-18%
NC(=S)N/N=C\c1ccccc1OCc1ccccc1	-18%	6%	-4%	-6%	-15%	-8%
